The text below walks through data of PubChem BioAssay AID1209 (Sanford-Burnham Center for Chemical Genomics, 2008).

Broadly, the inhibition is the drop in the measured response relative to a control, in per cent.

In all, about 190,000 compounds went through this assay and about 810 (0.43%) were called active. The list comes from a sample in which actives are over-represented; it also holds similar structures and randomly drawn compounds. Unmarked numbers belong to inactive results. Cut-off read from the data, not from the text of the source: active = inhibition above about 50%; inactive = the rest.

The target of this assay is Mannose-6-phosphate isomerase (Homo sapiens) (UniProt P34949). In words: MPI enzyme activity inhibition – biochemical, fluorescence intensity, coupled assay, primary screen (AID 1209).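 Note: plate controls were DMSO vehicle for no effect and wells lacking substrate for full effect.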 Conditions: purified PMI enzyme, at 20 µM, stronger effect = higher value.
Sequence of Mannose-6-phosphate isomerase (Homo sapiens) (P34949 whole entry, looked up): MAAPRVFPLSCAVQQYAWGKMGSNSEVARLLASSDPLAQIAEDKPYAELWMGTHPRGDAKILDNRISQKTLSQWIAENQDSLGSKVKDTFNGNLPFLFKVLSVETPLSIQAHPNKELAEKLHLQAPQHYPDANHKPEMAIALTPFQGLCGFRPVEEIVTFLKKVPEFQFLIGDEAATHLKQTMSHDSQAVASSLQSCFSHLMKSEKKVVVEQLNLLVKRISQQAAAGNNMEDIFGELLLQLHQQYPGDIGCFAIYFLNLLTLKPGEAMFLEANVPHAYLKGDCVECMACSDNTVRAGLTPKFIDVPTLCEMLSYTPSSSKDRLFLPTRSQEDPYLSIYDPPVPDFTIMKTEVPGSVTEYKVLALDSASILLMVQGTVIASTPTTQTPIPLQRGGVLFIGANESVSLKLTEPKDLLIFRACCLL
In the case of `Cc1ccc(S(=O)(=O)CCC(=O)Nc2ccc(F)cc2)cc1`, the inhibition is 6.5%. For the compound `COc1cc2c(cc1OC)C(=S)NC1(CCCC1)C2`, the inhibition is -19.1%. In the case of `CCOC(=O)C1CCN(CCC(=O)Nc2ccc(Cl)cc2)CC1`, the inhibition is 7.1%. Regarding `CN(CCO)C1=CC(=O)CC(C)(C)C1`, the inhibition was -12.5%. As for `CCOC(=O)c1c(C)oc2c1c(CN1CCN(CCO)CC1)c(O)c1ccccc12`, the inhibition was 57.7% (active).

Turning to `CCOC(=O)N1CCN(CCC(=O)c2ccc(Cl)cc2)CC1`, the inhibition was 57.4% (active).

Consider `COc1ccc(Cc2noc(-c3ccc(OC)c(OC)c3)n2)cc1OC`, for which the inhibition is 1.8%. With `O=C(Cc1ccc(Cl)cc1Cl)Nc1cccc(S(=O)(=O)Nc2ccccc2F)c1`, the inhibition was 59% (active).

Take `O=C(Cn1cnc2ccccc2c1=O)NCc1ccc2c(c1)OCO2`: the inhibition was 2%. For `Cc1cc(C(=O)Nc2ccc(N3CCOCC3)cc2)c2ccccc2n1`, the inhibition was 6.1%. As for `Cc1ccc(-n2c(=S)[nH]c3sc4c(c3c2=O)CCc2ccccc2-4)cc1`, the inhibition is 10.4%. As for `COc1ccc(S(=O)(=O)/N=C2/C=CC(=O)C(C)=C2C)cc1`, the inhibition was 14.5%. `CC[n+]1ccccc1/C=C/Nc1ccccc1`: the inhibition was 62% (active).

For the compound `O=C(Nc1cccc(-c2nnc(-c3ccccc3)o2)c1)c1ccco1`, the inhibition is 7.4%.

In the case of `COc1ccc(NC(=S)Nc2ccc3nc(C)c(C)nc3c2)cc1`, the inhibition is 45%. Consider `O=C(O)c1ccc(NC2=C/C(=N/S(=O)(=O)c3ccccc3)c3ccccc3C2=O)cc1`, for which the inhibition was -68.7%. Turning to `O=C(CS(=O)(=O)c1ccc(Cl)cc1)NCCS(=O)(=O)c1ccc(Cl)cc1`, the inhibition is 59.5% (active). The value for `COc1ccccc1/C=N/NC(=O)COCC(=O)N/N=C/c1ccccc1OC` was 12.7%; that for `CC(C)c1ccc(/C=N/Nc2cc(N3CCOCC3)nc(N3CCOCC3)n2)cc1` was 77% (active). As to `C[C@]12CC[C@@H]3c4cc(O)c(O)cc4CC[C@H]3[C@@H]1CC[C@@H]2O`, the inhibition was 51.8% (active). `CC(=O)Nc1c(O)c2ccccc2[nH]c1=O`: the inhibition was 20.2%.

Turning to `CC(C)(C)c1cc(=O)n(-c2ccccc2)[nH]1`, the inhibition was 64.7% (active). Consider `Cc1ccc(S(=O)(=O)NCc2ccc(/C=C(/C#N)C(=O)NCc3ccccc3)o2)cc1`, for which the inhibition was 58.4% (active). `CCCC[n+]1c(C)sc2cc(OC)ccc21`: the inhibition was 16.5%. As to `O=c1c2ccccc2oc2nc(-c3ccco3)n(-c3ccccc3)c(=O)c12`, the inhibition was 1.3%. As to `O=c1oc2cc(OCc3ccc(C(F)(F)F)cc3)ccc2cc1-c1ccccn1`, the inhibition was -7%.

For `CCOC(=O)c1sc(NC(=O)c2ccncc2)c(C#N)c1C`, the inhibition is 49.3%. Turning to `CCOc1cc(/C=N/O)ccc1OCc1ccc(F)cc1`, the inhibition is -0.3%. For `Cc1occc1C(=O)NNC(=O)C1CCCCC1`, the inhibition was 20.4%. On to `COC(=O)/C=c1/sc2nc3ccccc3n2c1=O`, for which the inhibition was 75.6% (active).

Turning to `COc1ccc2c(C)c(Cl)c(=O)oc2c1`, the inhibition was 3.5%. Consider `CC/C(C)=N\N=C\c1c(O)n(CC)c2cc(C3=NNC(=O)CC3)ccc12`, for which the inhibition is -47.5%. `CC(Sc1sc(=S)sc1SC(C)C(=O)O)C(=O)O` (configuration not stated): the inhibition was -15.4%. With `O=C(Cc1csc(NC(=O)c2ccc(F)cc2)n1)NO`, the inhibition is 0.3%. As to `Clc1ccc(N=c2ssnc2Cl)cc1`, the inhibition was 78.7% (active).

With `Cc1cnn(C(=O)c2oc3ccccc3c2C)c1`, the inhibition was -1.3%. Take `CCOc1cc(NC(=S)NCCCOC)c(OCC)cc1NC(=O)c1cccs1`: the inhibition was 17.4%. Consider `O=C(Nc1ncccn1)c1ccc(C(F)(F)F)cc1`, for which the inhibition was 4%.

As for `CCN1CCc2c(C#N)c(NCc3ccccc3)nc(N(CC)CC)c2C1`, the inhibition was 3%. Regarding `Cc1ccc2c(c1)cc(CN(Cc1ccco1)C(=O)COc1ccccc1)c1nnnn12`, the inhibition was -0.9%. The value for `CC1CCCCN1Cc1c(O)ccc2c(=O)c(-c3nc4ccccc4s3)c(N)oc12` (configuration not stated) was 58% (active); that for `Cc1noc(NS(=O)(=O)c2ccc(NC(=O)C34CC5CC(C3)CC(n3cnc(Br)n3)(C5)C4)cc2)c1C` was 0.3%; that for `CCCCCNC(=O)c1ccc2c(=O)n(CCOC)c(=O)[nH]c2c1` was -5.7%. The value for `COc1cccc(N(CC(=O)N2CCN(C)CC2)S(=O)(=O)c2ccccc2)c1` was 2.4%; that for `O=C(CSc1nnc(-c2ccc(OC(F)F)cc2)o1)N1CCOCC1` was -4.5%; that for `Cc1noc(C)c1C(=O)OCC(=O)NC1CC1` was 1.3%. `CCC(=O)n1nc(-c2cccnc2)nc1NCc1ccc(OC)cc1`: the inhibition was 8.8%. Turning to `COc1ccc2nc(/N=C\N(C)C)sc2c1`, the inhibition was 7%. As to `CCOC(=O)c1sc(NC(=O)c2cc(-c3ccc(C)cc3)nc3ccccc23)c(C#N)c1C`, the inhibition was 67.7% (active). On to `Cc1sc(NC(=O)c2ccccc2)c(C(=O)NC(C)C)c1C`, for which the inhibition was 2.2%. For `Cc1nc2cc3c(cc2c(C)c1C(=O)OC(C)C)OCO3`, the inhibition is -5.2%. Turning to `O=C(NCCN1C(=O)S/C(=C\c2ccccc2)C1=O)C1CCN(S(=O)(=O)c2cccs2)CC1`, the inhibition is 8.1%. Regarding `CCN=c1scc(C)n1/N=C/c1cc(Br)c(O)c(Br)c1`, the inhibition was -24.9%. For `CCN(CC)S(=O)(=O)c1cccc(C(=O)N/N=C/c2cccc(O)c2O)c1`, the inhibition is 20%.

As to `COc1ccc(NC(=O)CSc2nc3sc(C)c(C)c3c(=O)n2Cc2ccco2)cc1`, the inhibition is 7.7%.

`CCOC(=O)c1c(-c2ccncc2)csc1N`: the inhibition is 23.6%. Turning to `Oc1ccc(Br)cc1/C=N/N1CCN(Cc2ccccc2)CC1`, the inhibition is 6.6%.

As to `Cc1cc(C)n(C(=O)c2c([N+](=O)[O-])c(C)nn2C)n1`, the inhibition was 1.5%. On to `C[C@](N)(Cc1ccc(O)c(O)c1)C(=O)O`, for which the inhibition was 57.7% (active). As to `CC(C)N=c1scc(-c2cccs2)n1/N=C/c1ccc(O)c(O)c1O`, the inhibition is 75.9% (active). The value for `COc1cc(/C=C2\SC(=Nc3ccccc3)N(CCc3c[nH]c4ccccc34)C2=O)ccc1OC(C)C(=O)O` (configuration not stated) was 8%; that for `O=C(NCCN1CCOCC1)c1cc2cc([N+](=O)[O-])ccc2s1` was 5.6%. For the compound `Cc1ccc(N(C(=O)Cn2nnc3ccccc32)C(C(=O)NC2CCCCC2)c2cn(C)nc2C)cc1` (configuration not stated), the inhibition was -4.2%. For `COc1cccc(NC(=O)c2cccnc2)c1`, the inhibition was 8.6%. Consider `CCCN1CNC(=S)N(c2ccccc2OCC)C1`, for which the inhibition was -9.9%. Consider `CCOC(=O)COc1ccc2c(C#N)c3ccccn3c2c1`, for which the inhibition is 41.4%.

`CCCCn1c(-c2sccc2C)n[nH]c1=S`: the inhibition was 8.1%. As to `COc1ccc(NC(=O)c2c(F)cccc2F)cc1S(=O)(=O)Nc1ccc(Br)cc1`, the inhibition was 19.4%. As to `CCn1c(C)nc2cc(C(=O)N/N=C/c3cccc(OC)c3O)ccc21`, the inhibition was 5.6%. With `O=C1C[C@@H](c2ccc(O)cc2)Oc2cc(O)cc(O)c21`, the inhibition is 10.6%.

With `Cc1ccc(C2CC(C(F)(F)F)n3ncc(C(=O)NCc4ccco4)c3N2)cc1` (configuration not stated), the inhibition is 108% (active).

On to `CCOC(=O)N1CCC(N2Cc3cccc(C(=O)Nc4cccc(F)c4)c3C2=O)CC1`, for which the inhibition was -24.4%. For `CCOc1ccc(CCNC(=O)c2ccc(N3CCCC3=O)cc2)cc1OCC`, the inhibition is 1.3%. Turning to `O=C(COC(=O)c1ccc(Cl)nc1)c1ccc2c(c1)OCCO2`, the inhibition is -10.6%. Regarding `CCOC(=O)c1c(-c2ccccc2)cn2ccccc12`, the inhibition is 53.7% (active). `Cc1ccc2cc(N)ccc2n1`: the inhibition was 45.2%. For `CCC(C)(C)NC(=O)C(OC(=O)c1ccco1)c1ccccc1OC` (configuration not stated), the inhibition was 14.2%. For the compound `CC(C)(C)N(CC#CCC(O)(c1ccccc1)C1CCCC1)CCO` (configuration not stated), the inhibition is 30.4%. For the compound `COc1ccc(NS(=O)(=O)c2cc(NC(=O)c3ccc(F)cc3)ccc2OC)cc1`, the inhibition is 14.1%. Consider `O=C(C1=C[C@@H](C2CCCCC2)C[C@@H](OCc2ccc(CO)cc2)O1)N1CCN(Cc2ccc3c(c2)OCO3)CC1`, for which the inhibition is 19.6%.

For `COc1ccccc1NC(=O)CCN1CCCCCC1`, the inhibition is -1.2%.

`COc1cc(CNn2c(C)n[nH]c2=S)cc(Cl)c1OCc1ccccc1`: the inhibition is 16.3%. The figure for `O=C1NC(=Nc2ccccc2)c2ccc([N+](=O)[O-])cc21` is 28.5%; for `Oc1cccc(/C=N/Nc2cc(N3CCCC3)nc(N3CCCC3)n2)c1` it is 41.2%; for `O=[N+]([O-])c1cc2oc3c(c2c(C=NCc2ccncc2)c1O)CCCC3` it is 27.8%. On to `O=c1nc(Nc2ccc(OCc3ccccc3)cc2)sc2ncccc12`, for which the inhibition is 3%. In the case of `COc1cc(/C=C2\SC(=S)NC2=O)ccc1OS(=O)(=O)c1ccccc1`, the inhibition was 29.8%. Turning to `CCc1cccc(CC)c1NC(=O)c1cc(CN2C(=O)c3ccccc3C2=O)ccc1OC`, the inhibition was 3%. With `CSc1cccc(NC(=S)N2CCC(N(C)C3CCCCC3C)CC2)c1` (configuration not stated), the inhibition was -2.7%.

`CN1Cc2sc(N)c(C#N)c2CC1(C)C`: the inhibition was -8.4%. The figure for `COc1ccc(NC(=S)N(Cc2cccc(Br)c2)CC2CCC(C(=O)O)CC2)cc1` (configuration not stated) is -6.9%; for `CCN1C(=O)CSc2ccc(C(=O)OC)cc21` it is -2.3%. For the compound `COC(=O)c1ccc2nc(C)c(C)nc2c1`, the inhibition is -5.7%. `CCOc1ccccc1NC(=O)c1ccc(NC(=O)c2ccco2)cc1`: the inhibition is -12.3%. The figure for `Cc1sc2ccc3sccc3c2[n+]1C` is -21.2%; for `O=[N+]([O-])c1cc(/C=N/n2c(-c3ccncc3)n[nH]c2=S)ccc1Cl` it is 2.2%. On to `CN(C)C(=O)CCSc1nnc(-c2ccncc2)o1`, for which the inhibition is -4.7%.
